# Screens (PubChem BioAssay)
# TEAD-YAP inh: TEAD-YAP interaction inhibition. HEK-TIYL cells, TEAD-Gal4/YAP UAS-luciferase luminescence. inhibition, % at 9.12 µM. actives 1.4% (n = 640,000). AID 1259422; in the data active means inhibition above about 32%
# FBW7 activator: activators of human E3 ligase FBW7; normalized activity (activation), % at 26.1 µM; Q969H0; actives 0.13% (n = 650,000); AlphaScreen FBW7–phospho-cyclin E peptide binding, activator screen; in the data active means normalized activity above about 1.9%;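 further: purified mutant Fbw7 with reduced substrate affinity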
# GPR151 ag: activators of human GPR151; Q8TDV0; PathHunter beta-arrestin GPR151 cells, luminescence; activation, % at 11.2 µM; actives 1% (n = 650,000); AID 1508602; in the data active means activation above about 4.9%
# Target sequence (Q8TDV0 whole entry, looked up): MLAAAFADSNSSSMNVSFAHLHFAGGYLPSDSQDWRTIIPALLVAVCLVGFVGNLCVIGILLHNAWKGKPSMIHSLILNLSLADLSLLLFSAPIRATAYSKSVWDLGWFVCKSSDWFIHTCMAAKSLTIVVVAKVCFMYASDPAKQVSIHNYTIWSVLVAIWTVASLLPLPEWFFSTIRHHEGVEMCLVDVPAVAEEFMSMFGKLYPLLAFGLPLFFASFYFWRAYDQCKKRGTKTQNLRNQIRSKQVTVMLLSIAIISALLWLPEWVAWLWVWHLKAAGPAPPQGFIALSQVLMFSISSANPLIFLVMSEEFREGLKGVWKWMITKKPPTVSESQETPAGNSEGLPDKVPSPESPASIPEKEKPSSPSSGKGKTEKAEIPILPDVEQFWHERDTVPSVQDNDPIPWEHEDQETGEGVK
# MITF primary: human MITF inhibition, primary screen; AlphaScreen MITF homodimerization, bead proximity signal; inhibition, % at 2.6 µM; actives 0.91% (n = 650,000); AID 1259374; in the data active means inhibition above about 50%
# GPR151 conf act: human GPR151 activation, confirmation screen | AID 1508609 | activation, % at 11.2 µM | shares compounds with GPR151 ag | GPR151 PathHunter beta-arrestin cells, luminescence, 90 min; % of EA-reagent control over plate median | 6,700 tested, under 10 active;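 active means mean percent activation across replicates above the confirmation screen cutoff of 4.91%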
# GPR119 ag: GPR119 activation, counter-screen for GPR151 activators. GPR119 PathHunter beta-arrestin cells, luminescence, 90 min; 0 = compound-well median, 100 = enzyme-acceptor control. actives 0.3% (n = 6,700). activation, % at 11.2 µM. shares compounds with GPR151 ag;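 active means mean percent activation in the counterscreen above 29.09%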;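 further: counterscreen on off-target GPR119 to flag nonselective hits from the GPR151 activator screen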
# A number is an active result; i = inactive; nt = not tested or not shown; ! = repeats disagree. Only some compounds are listed: those with a hit (about 3.5% of all), similar ones and a draw of the others.
SMILES,TEAD-YAP inh,FBW7 activator,GPR151 ag,MITF primary,GPR151 conf act,GPR119 ag
O=C(Nc1ccccc1F)c1c(O)c2cccc3c2n(c1=O)CC3,i,i,i,i,nt,nt
COc1cc(Nc2ccc(NC(=O)Nc3ccccc3)cc2)nc(C)n1,i,i,7.9,i,i,i
Cc1nc(NC(=O)c2ccccc2)sc1-c1csc(Nc2cccc(Cl)c2C)n1,i,i,i,i,nt,nt
CCCCN(C)C(=O)CN1C(=O)C(CC)Oc2ccc(C)cc21 (stereo not given),i,i,8.8,i,i,i
Cc1cc(OCC(=O)NN2CCOCC2)ccc1[N+](=O)[O-],i,i,5.0,i,i,i
COc1cccc(NC(=O)CN(C2=NC3CS(=O)(=O)CC3S2)c2ccccc2F)c1 (stereo not given),i,i,5.0,i,i,i
Cc1cccn2c(CNC3CCOC(C)(C)C3)c(C(=O)N3CCOCC3)nc12 (stereo not given),i,i,4.9,i,i,i
COCCCNC(=O)c1ccc(CNc2nc(=S)[nH]c3ccccc23)cc1,i,i,5.9,i,i,i
CN(C)CC(O)COC(c1ccccc1)c1ccccc1 (stereo not given),i,i,7.7,i,i,i
O=C(c1ccccc1)c1ccc2cc(OS(=O)(=O)O)ccc2c1,i,i,i,i,nt,nt
COc1ccc(NC(=O)CCCCCn2c(SCc3ccc(C)cc3)nc3ccsc3c2=O)cc1,i,i,i,i,nt,nt
CCOc1ccc(C2Nc3ccccc3-c3nnc(SCc4ccccc4F)nc3O2)cc1OC (stereo not given),i,i,5.8,i,i,i
CCSc1nnc(NC(=O)CSc2cccc3cccnc23)s1,i,i,i,i,nt,nt
O=C(c1ccccc1NS(=O)(=O)c1ccc(F)cc1[N+](=O)[O-])N1CCCC1,i,i,i,i,nt,nt
Cc1ccc(/C(N)=N/OC(=O)COc2ccc(Br)cc2)cc1,i,i,8.5,i,i,i
CC(Oc1ccccc1)C(=O)Nc1ccc(F)cc1F (stereo not given),i,i,5.3,i,i,i
COc1ccc(/C(C)=N/NC(=O)CNC(=O)c2ccccc2O)cc1,i,i,5.3,i,i,i
CCCC(c1nnnn1Cc1ccco1)N1CCN(C(=O)c2ccco2)CC1 (stereo not given),i,i,i,i,nt,nt
CN(C)CCNC(=O)C(=O)NCC1OCCN1S(=O)(=O)c1cccs1 (stereo not given),i,i,6.3,i,i,i
Cc1cc(C)n2nc(N)nc2n1,i,i,i,i,nt,nt
COC(=O)c1cc(NC(=O)CCS(=O)(=O)c2ccc(OC)cc2)cc(C(=O)OC)c1,i,i,i,i,nt,nt
COc1cccc(C=Nc2ccc(C)c(F)c2)c1O,i,i,5.8,i,i,i
COc1cccc(/C=N/NC(=O)c2cc(-c3ccco3)[nH]n2)c1O,i,i,i,i,nt,nt
Cc1cc2nnc(SCC(=O)Nc3sc4c(c3C#N)CCC(C)C4)n2c2ccccc12 (stereo not given),i,i,5.3,i,i,i
COc1cc(OC)cc(C(=O)NC2C3CC4CC(C3)CC2C4)c1 (stereo not given),i,i,11.9,i,i,i
SMILES,TEAD-YAP inh,FBW7 activator,GPR151 ag,MITF primary,GPR151 conf act,GPR119 ag
COCCn1nnnc1C(c1ccccc1F)N1CCN(C2CCCCC2)CC1 (stereo not given),i,i,i,i,nt,nt
CC(=O)N1CCc2cc(Br)cc(S(=O)(=O)N3CCN(C)CC3)c21,i,i,i,i,nt,nt
CC(=O)Oc1cccc(C(=O)NC(C)c2ccccc2)c1 (stereo not given),i,i,i,i,nt,nt
CCCN1C(=S)NC2c3ccccc3OC1(C)C2C (stereo not given),i,i,7.5,i,i,i
CS(=O)(=O)N(CC(=O)N1CCN(c2ccc(F)cc2)CC1)c1ccc(Cl)cc1,i,i,5.6,i,i,i
CC(C)OCCCNc1ncnc(N)c1[N+](=O)[O-],40,i,7.7,i,i,i
COc1cc(CCN2C(=O)N[C@@H](c3cccc(C(F)(F)F)c3)C(C(C)=O)=C2C)cc(OC)c1OC,nt,i,i,i,nt,nt
CC(=O)N1CCC2(CC1)N=C(C)C(c1ccccc1)=N2,i,i,7.1,i,i,i
COc1cc2nc(Nc3ccc4ncccc4c3)nc(Nc3ccc4c(c3)OCO4)c2cc1OC,i,i,7.7,i,i,i
COc1ccc(CNC(=O)C2CCN(c3nc4ccccc4n4cccc34)CC2)cc1,i,i,7.5,i,i,i
COc1cc(/C=C(/C(=O)OCC(N)=O)c2ccc(-c3ccccc3)cc2)cc(OC)c1OC,i,i,5.1,i,i,i
Cc1ccc(N(C(C)C(=O)NCc2ccccn2)S(C)(=O)=O)cc1C (stereo not given),i,i,5.4,i,i,i
Cc1nc2cnc(-c3ccc(O)cc3)cn2c1NC(=O)c1cccs1,i,i,i,i,nt,nt
O=S(=O)(c1ccc(Br)cc1)N1CCN(Cc2ccc(F)cc2)CC1,i,i,i,i,nt,nt
CCc1ccc2c(COC(=O)CSCc3c(C)noc3C)cc(=O)oc2c1,i,i,i,i,nt,nt
COC(=O)c1ccc(COC(=O)c2ccc(S(=O)(=O)C(F)F)cc2)o1,i,i,i,i,nt,nt
O=C1c2ccccc2C(=O)N1Oc1ccc(C(F)(F)F)cc1[N+](=O)[O-],i,i,i,i,nt,nt
NC(=O)C1(N2CCCCC2)CCN(S(=O)(=O)c2ccc(Cl)cc2)CC1,i,i,5.4,i,i,i
O=c1c2c3c(sc2ncn1/N=C/c1ccc(O)c(O)c1O)CCCC3,i,i,5.4,58,i,i
CCN1CCCC1Cn1c(C)nnc1SCC(=O)N(C)C (stereo not given),i,i,i,i,nt,nt
Nc1ccc(OCC[n+]2ccc(CCS(=O)(=O)O)cc2)cc1,i,i,i,i,nt,nt
Cc1cc(C)c2nc(/N=C/c3cc([N+](=O)[O-])cc([N+](=O)[O-])c3O)sc2c1,i,i,i,i,nt,nt
FC(F)(F)c1cccc(-n2cc(-c3ccccc3)c3c(NCc4cccc(Cl)c4)ncnc32)c1,i,i,i,i,nt,nt
O=C(O)c1cccc(N2CCCC2=O)c1,i,i,5.4,i,i,i
O=S(=O)(NCCCN1CCOCC1)c1cccs1,i,i,i,i,nt,nt
CCOc1ccccc1NC(=O)COc1ccc(F)cc1,i,i,i,i,nt,nt
O=C(NCc1ccccc1)c1ccccc1NS(=O)(=O)c1cccc([N+](=O)[O-])c1,i,i,4.9,i,i,i
COc1ccc(C)cc1NC(=O)C1C2C=CC(O2)C1C(=O)O (stereo not given),i,i,i,i,nt,nt
NC(=O)c1cccn1Cc1ccccc1Cl,i,i,5.2,i,i,i
